Laboratory results: PubChem BioAssay (Tox21)
Inconclusive results are not listed. Calls of active or inactive are those of the source. Unless noted, the call rests on the fitted dose curve; in most records, active means well fitted curve in the direction sought with a large enough effect in the repeat runs; inconclusive means weak or mixed curves; inactive means no such curve, though single readings can be large; an effect the other way counts as inactive or inconclusive.

How the values were obtained:
[1] = target: Peroxisome proliferator-activated receptor delta (Homo sapiens) (UniProt Q03181); assay: qHTS assay to identify small molecule agonists of the peroxisome proliferator-activated receptor delta (PPARd) signaling pathway (AID 743212; calls by dose curve;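 further: HEK293H cells with PPARd UAS beta-lactamase reporter GeneBLAzer system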)
Peroxisome proliferator-activated receptor delta (Homo sapiens), sequence (Q03181 whole entry, looked up): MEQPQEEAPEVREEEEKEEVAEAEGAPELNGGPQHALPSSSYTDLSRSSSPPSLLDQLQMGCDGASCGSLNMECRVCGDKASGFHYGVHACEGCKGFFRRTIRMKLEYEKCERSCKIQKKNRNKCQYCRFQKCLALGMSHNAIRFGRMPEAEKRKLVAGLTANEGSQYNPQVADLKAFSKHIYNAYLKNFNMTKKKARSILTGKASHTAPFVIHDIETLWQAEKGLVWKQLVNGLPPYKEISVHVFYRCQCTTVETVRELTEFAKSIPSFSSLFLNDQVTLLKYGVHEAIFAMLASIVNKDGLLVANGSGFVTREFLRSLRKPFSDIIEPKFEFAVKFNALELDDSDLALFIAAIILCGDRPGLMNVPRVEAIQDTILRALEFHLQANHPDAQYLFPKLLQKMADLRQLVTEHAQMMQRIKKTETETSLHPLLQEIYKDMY
Outline: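 Beta-lactamase reporter readout: a ratiometric FRET signal from the LiveBLAzer substrate after 2 h at room temperature. Compound exposure at 37 °C in PPARδ-bla HEK293H cells driven by an upstream activator sequence.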

[2] = qHTS assay to identify small molecule antagonists of the peroxisome proliferator-activated receptor delta (PPARd) signaling pathway - cell viability counter screen (AID 743213); further: nearly all actives have a fitted effect of over 50% in size
Outline: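 Luminescence from CellTiter-Glo, added after the bla read and incubated 30 min at room temperature, gives viability of HEK293H PPARd-bla cells exposed to compounds for 17 h at 37 C with 300 nM L165041.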

[3] = target: Peroxisome proliferator-activated receptor delta (Homo sapiens) (UniProt Q03181); assay: qHTS assay to identify small molecule antagonists of the peroxisome proliferator-activated receptor delta (PPARd) signaling pathway (AID 743215; active means well fitted inhibition curve with a large enough effect in the signal ratio in the repeat runs, not every such curve was filed as active; the % refers to the signal ratio;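 further: cells stimulated with agonist L165041 at 300 nM final during compound exposure; series mostly up to about 62 µM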)
Outline: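 Fluorescence from cleaved LiveBLAzer B/G FRET substrate (2 h, room temperature) reports PPARd-driven beta-lactamase in HEK293H UAS-bla cells. Cells had been treated 17 h at 37 C with compound plus 300 nM final L165041.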

[4] = qHTS assay to identify small molecule agonists of the farnesoid-X-receptor (FXR) signaling pathway - cell viability counter screen (AID 743218); further: nearly all actives have a fitted effect of over 45% in size
Outline: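 Readout: CellTiter-Glo luminescence, 30 min RT, multiplexed after the FXR-bla FRET reading. HEK 293T FXR-UAS-bla cells received compound 5 h post-plating and were incubated 16 h at 37 C.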

[5] = qHTS assay to identify small molecule antagonists of the farnesoid-X-receptor (FXR) signaling pathway - cell viability counter screen (AID 743221; active means well fitted cell-killing curve with a large enough effect in the repeat runs, not every such curve was filed as active; further: nearly all actives have a fitted effect of over 50% in size)
Outline: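 FXR-UAS-bla HEK 293T cells were treated with test compounds plus chenodeoxycholic acid (50 uM final) for 16 h at 37 C. Cell viability in the same wells was then read as CellTiter-Glo luminescence after 30 min at room temperature.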

[6] = target: Vitamin D3 receptor (Homo sapiens) (UniProt P11473); assay: qHTS assay to identify small molecule agonists of the vitamin D receptor (VDR) signaling pathway (AID 743222; calls by dose curve)
Vitamin D3 receptor (Homo sapiens), sequence (P11473 whole entry, looked up): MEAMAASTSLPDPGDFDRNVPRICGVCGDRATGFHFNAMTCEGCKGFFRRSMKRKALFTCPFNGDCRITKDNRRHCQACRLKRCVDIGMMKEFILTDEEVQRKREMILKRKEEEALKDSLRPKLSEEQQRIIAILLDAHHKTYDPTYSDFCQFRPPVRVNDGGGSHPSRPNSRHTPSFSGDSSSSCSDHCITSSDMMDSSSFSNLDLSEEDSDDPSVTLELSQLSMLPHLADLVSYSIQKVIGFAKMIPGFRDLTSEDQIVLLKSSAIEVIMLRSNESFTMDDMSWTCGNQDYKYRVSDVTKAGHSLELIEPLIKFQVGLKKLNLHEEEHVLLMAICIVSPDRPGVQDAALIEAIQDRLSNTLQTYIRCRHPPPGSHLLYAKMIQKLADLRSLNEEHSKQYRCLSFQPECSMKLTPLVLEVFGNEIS
Outline: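 Following 4 h attachment at 37C, VDR-bla cells (2,000 per well) received DMSO-dissolved compounds or controls. After 16 h incubation, LiveBLAzer B/G FRET substrate was added and fluorescence read 2 h later at room temperature.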

[7] = target: Vitamin D3 receptor (Homo sapiens) (UniProt P11473); assay: qHTS assay to identify small molecule antagonists of the vitamin D receptor (VDR) signaling pathway (AID 743223; active means well fitted inhibition curve with a large enough effect in the signal ratio in the repeat runs, not every such curve was filed as active; the % refers to the signal ratio)
Outline: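 VDR-bla cells were plated, incubated 4 h at 37C, then given compound and 1alpha,25-dihydroxyvitamin D3 (3 nM final). After 16 h at 37C, LiveBLAzer B/G FRET substrate was added for 2 h at room temperature and fluorescence read.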

[8] = target: Bile acid receptor (Homo sapiens) (UniProt Q96RI1); assay: qHTS assay to identify small molecule antagonists of the farnesoid-X-receptor (FXR) signaling pathway (AID 743217; active means well fitted inhibition curve with a large enough effect in the signal ratio in the repeat runs, not every such curve was filed as active; the % refers to the signal ratio)
Bile acid receptor (Homo sapiens), sequence (Q96RI1 whole entry, looked up): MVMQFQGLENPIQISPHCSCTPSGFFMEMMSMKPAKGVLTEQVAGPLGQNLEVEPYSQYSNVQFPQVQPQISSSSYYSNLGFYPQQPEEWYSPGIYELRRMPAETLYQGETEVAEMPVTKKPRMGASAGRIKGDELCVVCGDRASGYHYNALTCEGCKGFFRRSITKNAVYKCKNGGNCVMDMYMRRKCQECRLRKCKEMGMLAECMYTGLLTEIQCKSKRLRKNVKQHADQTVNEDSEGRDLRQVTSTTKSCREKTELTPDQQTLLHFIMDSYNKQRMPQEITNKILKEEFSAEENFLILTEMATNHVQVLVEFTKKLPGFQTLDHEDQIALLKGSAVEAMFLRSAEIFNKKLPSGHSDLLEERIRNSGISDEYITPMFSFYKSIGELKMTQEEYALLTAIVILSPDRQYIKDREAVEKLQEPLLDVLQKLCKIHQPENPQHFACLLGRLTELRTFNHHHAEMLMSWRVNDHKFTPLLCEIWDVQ
Outline: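 FRET fluorescence after 2 h room-temperature LiveBLAzer loading gives the readout. Prior step: FXR-bla HEK 293T cells, seeded and incubated 5 h, received test compounds plus 50 uM final CDCA for 16 h at 37 °C.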

[9] = target: Bile acid receptor (Homo sapiens) (UniProt Q96RI1); assay: qHTS assay to identify small molecule agonists of the farnesoid-X-receptor (FXR) signaling pathway (AID 743220; active means well fitted activation curve with a large enough effect in the signal ratio in the repeat runs, not every such curve was filed as active; the % refers to the signal ratio)
Outline: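 FXR-UAS-bla HEK 293T cells carrying a UAS-driven beta-lactamase reporter were plated for 5 h at 37C/5% CO2, then exposed to DMSO-dissolved Tox21 10K compounds for 16 h at 37C. A LiveBLAzer B/G FRET substrate was loaded for 2 h at room temperature before fluorescence reading.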
On the % scale 0 is the no-effect control and ±100 the full control effect.

NS(=O)(=O)c1cc2c(cc1Cl)NC(C1CC3C=CC1C3)NS2(=O)=O (stereo unspecified)
inactive: outcome [1] | Potency [2] | Potency [3] | Potency [4] | Potency [5] | outcome [6] | outcome [7]

Cc1cc(O)cc2c1O[C@](C)(CCC[C@H](C)CCC[C@H](C)CCCC(C)C)CC2
inactive: outcome [8] | Potency [4] | outcome [9] | outcome [6] | outcome [7]

COc1ccc(CCN(C)CCCC(C#N)(c2cc(OC)c(OC)c(OC)c2)C(C)C)cc1OC (stereo unspecified)
inactive: outcome [1] | Potency [2] | Potency [4] | Potency [5]

CCOC(=O)Nc1ccc(NCc2ccc(F)cc2)nc1N
inactive: Potency [2] | Potency [3] | Potency [4] | Potency [5]

NS(=O)(=O)c1cc(C(=O)NN2C[C@H]3[C@H]4CCC(C4)[C@H]3C2)ccc1Cl
inactive: Potency [2] | Potency [4]

C[C@H]1C[C@@H](O)CC(C)(C)C1
inactive: outcome [1] | Potency [3] | outcome [8] | Potency [4] | outcome [9] | Potency [5] | outcome [6] | outcome [7]

N=C(N)c1ccccc1
inactive: outcome [1] | Potency [2] | Potency [3] | Potency [5] | outcome [6]

CCc1cccc2c(CCO)c[nH]c12
inactive: Potency [2] | Potency [3] | Potency [4] | Potency [5] | outcome [6] | outcome [7]

CCOc1ccc(C(=O)OCCN(CC)CC)cc1
inactive: Potency [2] | outcome [8] | outcome [9] | outcome [6] | outcome [7]

c1cnc(N2CCN(Cc3ccc4c(c3)OCO4)CC2)nc1
inactive: outcome [1] | Potency [2] | Potency [3] | Potency [5] | outcome [6] | outcome [7]

O=C(CCCN1CCN(c2ccccn2)CC1)c1ccc(F)cc1
inactive: outcome [1] | Potency [4] | Potency [5] | outcome [6] | outcome [7]

CCCCC(CC)COC(=O)c1ccccc1O (stereo unspecified)
inactive: outcome [1] | Potency [2] | Potency [3] | Potency [4] | outcome [6] | outcome [7]

NC(=O)Nc1ccccc1
inactive: outcome [1] | Potency [2] | Potency [4] | Potency [5] | outcome [6]

CCCCCCCCS(=O)(=O)Cl
inactive: outcome [1] | Potency [2] | Potency [3] | Potency [4] | Potency [5] | outcome [6] | outcome [7]

CC(C)NCCCC1(C(N)=O)c2ccccc2-c2ccccc21
inactive: outcome [1] | Potency [4] | Potency [5] | outcome [7]

C=CCS(=O)(=O)O
inactive: outcome [1] | Potency [3] | outcome [8] | Potency [4] | outcome [9]

CC(C)=CCCC(C)CC(=O)O (stereo unspecified)
inactive: outcome [1] | Potency [3] | Potency [4] | Potency [5] | outcome [6] | outcome [7]

c1ccc([C@H]2CN3CCSC3=N2)cc1
inactive: outcome [1] | Potency [3] | Potency [4] | Potency [5] | outcome [6]

C=C(C)C(=O)OCCCCCCCC(C)C
inactive: Potency [2] | Potency [4] | Potency [5] | outcome [7]

O=C(O)CCCc1ccccc1
inactive: Potency [2] | Potency [4] | Potency [5] | outcome [7]

O=C(O)CN(CCOCCOCCN(CC(=O)O)CC(=O)O)CC(=O)O
inactive: activation [1] -2.28% [at 0.55 µM] | viability change, negative = cytotoxic [2] 5.18% [at 0.575 µM] | ratio activity, negative = inhibition [3] 6.3% [at 0.575 µM] | viability change, negative = cytotoxic [4] -1.35% [at 0.55 µM] | activity change, negative = cytotoxicity [5] -3.69% [at 0.55 µM] | activity change, negative = inhibition [7] 2.94% [at 0.628 µM]

NS(=O)(=O)c1ccccc1Cl
inactive: outcome [1] | Potency [2] | Potency [3] | Potency [5] | outcome [6]

Cc1c(O)cccc1O
inactive: outcome [1] | Potency [2] | outcome [8] | Potency [4] | outcome [9] | Potency [5] | outcome [7]
